TDP1 cell noCPT – qHTS for Inhibitors of human tyrosyl-DNA phosphodiesterase 1 (TDP1): qHTS in cells in absence of CPT; 15% of 420,000 active; DT40 Tdp1-/- hTDP1 cells, no CPT, ATP luminescence, 48 h; Potency, µM (top dose mostly 46.2 µM), inactives show at the top dose activity change, negative = growth inhibition, hits mostly inhibitors; further: potency means the concentration at half of the fitted maximal effect; on the % scale 0 is the no-effect control and ±100 the full control effect; nearly all actives have a fitted effect of over 55% in size
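Stably hTDP1-transfected Tdp1-null chicken DT40 cells were treated with library compounds minus camptothecin and grown for at least 48 hr at 37 °C, after which cellular ATP was quantified by luminescence.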
HepG2 tox – kills HepG2 cells in TGF-b inhibitor counter-screen. HepG2 CAGA-GFP viability, ATP luminescence, 18 h. Potency, µM (top dose mostly 46.1 µM), inactives show at the highest dose activity change, negative = cytotoxicity, actives largely listed as cytotoxic. 0.76% of 410,000 active; further: potency means the concentration at half of the fitted maximal effect
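CellTiter-Glo luminescence gave cytotoxicity after 18 hours at 37 degrees C. The cells were HepG2 CAGA-GFP in 1% FBS DMEM, stimulated with 500 pg/mL TGF-beta after compound addition. %Activity was normalised to no-cell wells (complete cell-killing) and DMSO (no toxicity), and curves were fitted and classified.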
IL1B secr inh – inflammasome signaling inhibition, IL-1 beta readout; THP-1 LPS/ATP IL-1B secretion, AlphaLISA, 16 h; active compounds read low; AID 743279; activity change, % at 57.5 µM; 4.7% of 360,000 active; in the data active means activity change below about -50%; inconclusive means mostly about -30% to -49%; further: on the % scale 0 is the no-effect control and ±100 the full control effect
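Secreted IL-1B measured by AlphaLISA bead assay after 16 h compound exposure of THP-1 cells; compounds (final up to 57.5 uM) added 1 h before LPS (250 ng/mL) and ATP (1.25 mM) stimulation; lower signal means less secretion.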
TDP1 inh – blocks human tyrosyl-DNA phosphodiesterase 1; recombinant TDP1, AlphaScreen DNA substrate cleavage; Potency, µM (highest dose often 130 µM), inactives show at the highest dose activity change, negative = inhibition, actives largely listed as inhibitors; 0.28% of 350,000 active; further: potency means the concentration at half of the fitted maximal effect; on the % scale 0 is the no-effect control and ±100 the full control effect; nearly all actives have a fitted effect of over 40% in size
Target sequence (Q9NUW8 whole entry, looked up): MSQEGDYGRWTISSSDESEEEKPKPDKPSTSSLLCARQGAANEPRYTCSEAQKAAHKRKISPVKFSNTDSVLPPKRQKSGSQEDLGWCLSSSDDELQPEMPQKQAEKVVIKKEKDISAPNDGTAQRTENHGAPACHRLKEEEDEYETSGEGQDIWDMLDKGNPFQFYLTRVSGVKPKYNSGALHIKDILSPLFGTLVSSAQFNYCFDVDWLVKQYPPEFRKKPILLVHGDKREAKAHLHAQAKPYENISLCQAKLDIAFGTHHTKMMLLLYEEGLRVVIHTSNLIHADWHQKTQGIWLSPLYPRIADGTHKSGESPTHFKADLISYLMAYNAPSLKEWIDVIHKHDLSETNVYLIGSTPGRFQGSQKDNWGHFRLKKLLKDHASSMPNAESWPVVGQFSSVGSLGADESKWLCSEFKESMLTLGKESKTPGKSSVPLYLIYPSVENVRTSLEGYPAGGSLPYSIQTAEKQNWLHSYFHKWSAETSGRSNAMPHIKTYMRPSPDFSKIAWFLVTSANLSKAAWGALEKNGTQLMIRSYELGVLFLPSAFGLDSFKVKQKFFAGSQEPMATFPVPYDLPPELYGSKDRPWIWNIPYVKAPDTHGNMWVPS
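Recombinant human Tdp1 (E. coli-expressed, 1 nM final) preincubated with compounds 15 min at room temperature, then 5'-biotin/3'-phosphotyrosine-FITC DNA substrate (15 nM final) added for 5 min. AlphaScreen beads (10 ug/ml final) added 10 min; cleavage lowers signal.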
TGFb SMAD3 inh – TGF-b pathway inhibition; HepG2 CAGA-GFP TGF-b/SMAD3 reporter, GFP fluorescence, 18 h; TGF-beta stimulated, 500 pg/mL final; Potency, µM (highest dose often 46.1 µM), for inactives: top-dose activity, negative = inhibition, usual class: inhibitors; 1.2% of 410,000 active; AID 588855; further: potency means the concentration at half of the fitted maximal effect; on the % scale 0 is the no-effect control and ±100 the full control effect; nearly all actives have a fitted effect of over 65% in size
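Read-out: total well GFP (ex488/em500-530) summed from mean per-cell fluorescence. Cells: HEPG2 CAGA-GFP, 1% FBS DMEM, 18 h at 37 degrees C with 500 pg/mL final TGF-beta. Unstimulated wells served as the full-inhibition control; stimulated DMSO wells = 0%.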
TDP1 cell CPT – growth inhibition of DT40 Tdp1-/-;hTDP1 cells with camptothecin (screen for TDP1 inhibitors); chicken DT40 Tdp1-/-;hTDP1 cells + 20 nM CPT, ATP luminescence, 48 h; Potency, µM (series often up to 46.2 µM), for the others: at the highest dose activity change, negative = growth inhibition, most hits filed as inhibitors; 12% of 420,000 active; AID 686979; further: potency means the concentration at half of the fitted maximal effect; on the % scale 0 is the no-effect control and ±100 the full control effect; nearly all actives have a fitted effect of over 55% in size
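Cell growth measured by CellTiter-Glo luminescence after a minimum 48 h, 37 C compound exposure with 20 nM CPT in Tdp1-knockout DT40 cells stably expressing hTDP1, seeded 400/well; qHTS titration format.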
Active calls of the source: *; ? = inconclusive; . = no result given; [ ] = another dose, or the depositor's remark. An excerpt weighted towards active compounds, which were near 18% of everything screened. Unless noted, the call rests on the fitted dose curve; in most records, active means well fitted curve in the direction sought with a large enough effect; inconclusive means small, poorly fitted or top-dose-only effect, or another doubt; inactive means no such curve, though single readings can be large; an effect the other way counts as inactive or inconclusive.

SMILES | TDP1 cell noCPT | HepG2 tox | IL1B secr inh | TDP1 inh | TGFb SMAD3 inh | TDP1 cell CPT
COC(=O)C1=C(C)NC(C)=C(C(=O)OC)C1/C=C/c1ccccc1 | -3% | -37% | -7 | -1% | 2% | -10%
CCOc1ccccc1NC(=O)CSc1ncc(S(=O)(=O)c2ccc(C)c(C)c2)c(N)n1 | 23µM* | -21% | . | 1% | 8.9µM* | ?
O=c1ccc(/C=C/c2ccccc2)nn1Cc1ccc(F)cc1 | -23% | -23% | -60* | -4% | -34% | 5%
C/C(CCN1CCc2nc(-c3ccccc3)c(-c3ccccc3)cc2C1)=N\OC[C@@H](O)COCc1ccco1 | . | . | . | 2%[21 µM] | . | .
COCCNC(=O)C1(C)CCCN(Cc2cc(-c3ccccc3)on2)C1 (stereo unspecified) | 23µM* | -2% | 39 | . | 4% | 13µM*
CC(=O)c1ccc(N2CCN(C(=O)C3CCCN(S(=O)(=O)c4ccc(Br)s4)C3)CC2)cc1 (stereo unspecified) | 9.2µM* | -8% | . | -2%[12.3 µM] | -19% | 15µM*
CC(=O)N1CCCc2cc(S(=O)(=O)N3CCCC(C(=O)Nc4ccccc4C)C3)ccc21 (stereo unspecified) | -10% | -1% | 14 | 4% | 2% | ?
CC1(C(=O)NS(=O)(=O)c2cccc(C#N)c2)CCN1C(=O)Cc1cc(F)ccc1F (stereo unspecified) | -1% | 10% | 13 | . | -1% | 5%
CS(=O)(=O)c1ccc(C(=O)N2CCN(Cc3ccccc3)CC2)cc1 | -13% | -8% | 0 | 2% | 10% | -2%
CC(C)c1ccc(/C=N/NC(=O)c2ccc(-n3cnnn3)cc2)cc1 | 12µM* | -12% | -19 | -11% | -4% | ?
O=C(Nc1nnc(-c2ccccc2)o1)C1CCCCC1 | ? | -2% | 17 | 3% | -2% | ?
Clc1ccc(Cn2cc3c(n2)-c2cc4ccccc4n2C3)cc1 | 13µM* | -34% | . | -3% | -8% | ?
O=c1c2c3nc4ccccc4nc3n(/N=C/c3ccco3)c2ncn1CCC1=CCCCC1 | 21µM* | -1% | -29 | 0% | -27% | 16µM*
CCOc1ccccc1CN1CCC(Oc2cccc(C(=O)NCCOC)c2)CC1 | -13% | -11% | 17 | . | -1% | -1%
O=C(NNC(=O)c1ccccc1Cl)c1cccs1 | -8% | 1% | -8 | 0% | -5% | -5%
COc1ccc(-c2cc(=O)oc3c(C)c(OC(=O)c4cccs4)ccc23)cc1 | ? | 12% | -6 | 0% | 1% | 3.7µM*
CCOc1ccc(NC(=O)CN(C)S(=O)(=O)c2ccc3c(c2)c(=O)n(C)c(=O)n3C)cc1 | -8% | -6% | . | -3% | -4% | 3%
COc1cc(/C=C2/C(=N)N3C=CSC3=NC2=O)ccc1OCCCOc1ccccc1C | ? | -35% | 8 | 10% | ? | ?
Cc1ccc([N+](=O)[O-])cc1-c1ccc(/C=C(\C#N)c2[nH]nc(N)c2C#N)o1 | 13µM* | -43% | ? | -8% | -13% | ?
O=C(NCCCNc1ccc(C(F)(F)F)cc1[N+](=O)[O-])c1ccc(Cl)cc1 | -22% | -33% | -17 | 3% | ? | ?
O=C1NC[C@H](CC2CCCCC2)N(CCc2cccc3ccccc23)C1=O | 16µM* | . | -19 | . | . | ?
CCOC(=O)c1c(C(F)(F)C(F)(F)C(F)(F)C(F)(F)F)n[nH]c1C | -22% | 13µM* | 19 | 5% | ? | ?
COc1ccc(S(=O)(=O)NCc2csc(C)n2)cc1 | -29% | -24% | 7 | 2% | -4% | 1%
O=C(Nc1nc2cc3c(cc2s1)OCCO3)C1=COCCO1 | ? | 8.9µM* | -53* | 6% | -13% | 23µM*
CC(C)c1ccc(/C=C2\NC(=S)N(Cc3cccnc3)C2=O)cc1 | ? | -6% | 6 | . | -13% | ?
SMILES | TDP1 cell noCPT | HepG2 tox | IL1B secr inh | TDP1 inh | TGFb SMAD3 inh | TDP1 cell CPT
CCc1ccccc1NC(=O)c1cc2c(Cl)nc3ccccc3c2s1 | ? | 1% | . | 7% | 0% | ?
CC1CCCC(NC(=O)c2cccs2)C1C (stereo unspecified) | ? | -2% | -1 | 1% | 23% | -22%
Cn1/c(=N/N=C/c2ccc(N3CCOCC3)cc2)sc2ccccc21 | 7% | -6% | 10 | 7% | 5% | ?
CCc1c(C)nc2nncn2c1NCc1ccccc1 | 16µM* | -17% | . | 2% | ? | ?
COc1ccc(C(=O)/C=C/c2cn(CC(O)CN3CCOCC3)c3ccccc23)cc1 (stereo unspecified) | ? | -6% | -93* | 4% | 1% | ?
CC(C)c1c(C(=O)NCC2(N3CCCCC3)CCCC2)cnn1-c1nccc(-c2ccco2)n1 | -2% | . | . | . | . | 11%[9.04 µM]
O=C(O)C1c2ccccc2C(=O)N(Cc2ccc(F)cc2)C1c1ccncc1 (stereo unspecified) | -19% | 3% | 23 | -1% | 7% | 0%
Cc1ccc(-c2cc(C(=O)Nc3cc(C)on3)c3ccccc3n2)c(C)c1 | ? | -12% | -2 | 3% | -30% | ?
Cc1ccc(C(=O)N2CCc3cc(CNC(=O)CSc4ccccc4)ccc32)cc1 | 15µM* | -23% | . | 4% | ? | 15µM*
O=C(/C=C/c1ccco1)NCCc1ccccc1 | -27% | -10% | 5 | -5% | 2% | 5%
COc1ccccc1NS(=O)(=O)c1cc(NC(=O)c2cccs2)ccc1N1CCCC1 | 9.2µM* | 23% | 0 | 0% | 0% | 5.8µM*
CC(=O)N1C=Cc2c(c(C)c3c([nH]c4ccccc43)c2C)C1 | . | . | . | -4% | . | .
Cc1nc2c(=O)n(-c3ccc(F)cc3F)nc(C)c2s1 | -5% | 9% | -6 | 3% | 0% | 5%
Cc1ccccc1C(=O)c1cccn1CC(=O)NCCCN1CCCCC1 | 11% | -3% | -11 | 1% | 0% | -11%
CCNC(=O)c1ccc(CSc2nc3cccnc3n2Cc2ccc(OC)cc2)cc1 | ? | -29% | . | -2% | -28% | ?
COc1ccc(OC)c(Nc2nc(-c3sc(NC(=O)CC(C)C)nc3C)cs2)c1 | 16µM* | 0% | 2 | 11% | -3% | 15µM*
COc1ccccc1C1NC(=O)NC(C)=C1C(=O)OCc1ccccc1 (stereo unspecified) | ? | -16% | -16 | . | 0% | -19%

From PubChem BioAssay
